Measured values reported in PubChem BioAssay (NCI).
The panel holds about 83,000 compounds, 20% with a hit somewhere; the sample as a whole holds those more often.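 Interpretation: 100, growth as untreated; towards 0, rising growth inhibition; 0, no net growth; 0 to -100, cell death. Compounds scoring below 10 were considered active.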 A number with no mark means an inactive call. The source made the active and inactive calls.

Experiments:
Assay in all cases: NCI-60 one-dose screen, 48 h (100 = growth as untreated, 0 = no growth, -100 = all killed)
Conditions in all cases: 10 µM unless noted
HCT-15 colon = tested on: HCT-15 colon
HT29 colon = tested on: HT29 colon
SNB-75 CNS = tested on: SNB-75 CNS
SNB-19 CNS = tested on: SNB-19 CNS
U251 CNS = tested on: U251 CNS
PC-3 prostate = tested on: PC-3 prostate
UACC-62 melanoma = tested on: UACC-62 melanoma
SK-MEL-28 melanoma = tested on: SK-MEL-28 melanoma
SK-MEL-2 melanoma = tested on: SK-MEL-2 melanoma
EKVX NSCLC = tested on: EKVX NSCLC
UO-31 renal = tested on: UO-31 renal
TK-10 renal = tested on: TK-10 renal
ACHN renal = tested on: ACHN renal
CAKI-1 renal = tested on: CAKI-1 renal
A498 renal = tested on: A498 renal
CCRF-CEM leukemia = tested on: CCRF-CEM leukemia
MOLT-4 leukemia = tested on: MOLT-4 leukemia
SN12C renal = tested on: SN12C renal
LOX IMVI melanoma = tested on: LOX IMVI melanoma

Row | Compound | growth (HCT-15 colon) | growth (HT29 colon) | growth (SNB-75 CNS) | growth (SNB-19 CNS) | growth (U251 CNS) | growth (PC-3 prostate) | growth (UACC-62 melanoma) | growth (SK-MEL-28 melanoma) | growth (SK-MEL-2 melanoma) | growth (EKVX NSCLC) | growth (UO-31 renal) | growth (TK-10 renal) | growth (ACHN renal) | growth (CAKI-1 renal) | growth (A498 renal) | growth (CCRF-CEM leukemia) | growth (MOLT-4 leukemia) | growth (SN12C renal) | growth (LOX IMVI melanoma)
1 | CCCn1c(=O)[nH]c(N)c([C@H]2c3ccccc3Oc3[nH]c(=O)n(CCC)c(=O)c32)c1=O | 48.9% | 85.3% | 82.9% | 97.8% | 81.8% | 107% | 80.6% | 73% | 92% | 93.2% | 78.8% | 79% | 73.6% | 86.1% | 92.9% | 14.3% | 39.5% |  | 
2 | COc1cc(Nc2cc(C)nc(N3CCN(c4ccnc5cc(Cl)ccc45)CC3)n2)cc(OC)c1 | 5.63% (active) | 3.4% (active) | 8.38% (active) | 27.5% | 9.56% (active) | 22.8% | -2.21% (active) | 44.5% | 26% |  | -9.39% (active) | 17.9% | 7.48% (active) | 10.8% | -12.5% (active) | 5.29% (active) | 5.97% (active) | 0.314% (active) | 
3 | CCc1nnc(CNc2ccc(Cl)cc2)o1 | 100% | 95.1% | 82.7% | 106% | 98.2% | 95.1% |  | 100% | 90.6% | 91.3% | 73.7% | 114% | 86.8% | 89.9% | 106% | 114% | 89.7% | 95.8% | 91.2%
4 | CCCCn1c(-c2ccc(C(=O)O/N=C(\N)c3ccc4ccccc4c3)cc2)nc(-c2ccccc2)c1-c1ccccc1 | 52.1% | 74.3% | 23.3% | 70.3% | 73% | 64.8% | 76.2% | 88.5% | 96.4% | 75.7% | -24.1% (active) | 86.2% | -72.7% (active) | 32.3% |  | 40.8% | 62.8% | 63.5% | 
5 | CC(=O)c1cc2c(N)c(C(=O)Nc3cccc4ccccc34)sc2nc1C | 33.8% | 5.75% (active) | 19.8% | 21.7% | 15.3% | 17.5% | 23.5% | 67.2% | 36.5% | 46.4% | 42.9% | 56.2% | 47.6% |  | 13.6% | 6.95% (active) | 24% | 40.9% | 
6 | CSc1ccc(SC2c3ccc(C)cc3Oc3nc(N)c(C#N)c(N)c32)cc1 (stereo unspecified) | -74.3% (active) | -65.1% (active) | -36.4% (active) | -96% (active) | -90.8% (active) | -76.2% (active) | -75.1% (active) | -86.7% (active) |  | -48.6% (active) | -99.2% (active) |  | -96.6% (active) |  | 4.22% (active) | -37% (active) | -17.9% (active) | -98% (active) | -92.6% (active)
7 | CNC(=O)c1cc(Oc2ccc(NC(=O)Nc3ccc(Cl)c(OC(F)(F)F)c3)c(F)c2)ccn1 | 28.8% | 14% | 83% | 30.3% | 32.3% | 22.1% | 5.13% (active) | 13.7% | 14.4% | 26.2% | 23% |  | 28.2% | 45.8% | 36.9% | 30.1% | 20.2% |  | 17.2%
8 | N#CN1CC[C@H](C(=O)Nc2cc3cc(C(N)=O)ccc3cn2)C1 | 3.81% (active) | -31.2% (active) | -28.4% (active) | 7.87% (active) | -2.5% (active) | 2.76% (active) | -34.5% (active) | -9.92% (active) | -64.3% (active) | 2.35% (active) | 17.7% | -17.7% (active) | 6.51% (active) | 11.9% | -34.4% (active) | 7.66% (active) | -18.1% (active) |  | 
9 | CC1=C[C@H]2c3c(c(O)c(O)c4oc5c(C)cccc5c(=O)c34)[C@H](c3cc(O)c(O)c4oc5c(C)cccc5c(=O)c34)[C@H]2C(C)(C)C1 | 12.5% | 21% | -25.7% (active) | 15.2% | 11.3% | 10.1% | -43% (active) | 26.6% |  | 23.5% | -27.2% (active) | 31.2% | 12.2% | 12.5% |  | 10.8% | 3.99% (active) | 10.6% | -85.8% (active)
10 | O=C(CN1CCCCC1)Nc1ccc2oc(=O)ccc2c1 | 104% | 104% | 95.6% | 98.4% | 102% | 86.8% | 97.7% | 121% |  | 101% | 79.1% | 108% | 111% |  | 106% | 86% | 83.1% | 101% | 96.6%
11 | COc1ccc(Nc2cc(C)nc(N3CCN(c4ccnc5cc(Cl)ccc45)CC3)n2)cc1 | 14.8% | 9.85% (active) | 42.7% | 48.1% | 37.6% | 33% | 17.7% | 59.9% | 48% |  | -0.534% (active) | 46.8% | 41.5% | 35.1% | -1.56% (active) | 16% | 11.1% | 40.9% | 
12 | Cc1nn(-c2cc(=O)[nH]c3ccccc23)c(N)c1C#N | 106% | 107% | 82.4% | 102% | 99% | 96% | 99.2% | 109% | 103% | 96.3% | 67.5% | 112% | 101% | 87.5% |  | 102% | 106% | 101% | 
13 | O=C1Nc2c(ccc(Cl)c2Cl)/C1=C\c1ccc(C(F)(F)F)cc1 | 81.9% | 74.4% | 73.4% | 81.6% | 74.2% | 62.5% | 61.9% | 97.4% |  | 55.2% | 57.9% | 96.4% | 86.5% | 65.9% | 102% | 6.78% (active) | 44.3% | 79.7% | 67%
14 | COc1ccc(SC2c3cc(OC)c(OC)cc3Oc3nc(N)c(C#N)c(N)c32)cc1 (stereo unspecified) | -62.2% (active) | -24.9% (active) | -65.2% (active) | -83% (active) | -98.6% (active) | -76.8% (active) | -75.1% (active) | -70.1% (active) | -26.3% (active) | -51.7% (active) | -100% (active) | -49.6% (active) | -95.6% (active) |  | -13.8% (active) | -37.2% (active) | -26.8% (active) | -90.6% (active) | 
15 | COc1cc(-c2nc3cc(Cl)c(Cl)cc3[nH]2)ccc1OCC(=O)N=Nc1c(O)[nH]c2ccccc12 | 64.4% | -23.1% (active) | -90% (active) | 0.731% (active) | -92% (active) | -59.3% (active) | -93.9% (active) | -93.4% (active) | -80.7% (active) |  | 93.5% |  | 20% | -46.8% (active) | -45.9% (active) | -44.8% (active) | -50.7% (active) | -69.7% (active) | -100% (active)
16 | FC(F)(F)c1[nH]ncc1-c1nc2ccc3n[nH]c(C#Cc4cccnc4)c3c2c2c1CCCC2 | 36.1% | 32.5% | -10.9% (active) | 59.9% | 54.7% | 47.1% | 26.8% | 32.4% | 65.8% | 30.1% | 19.8% | 46.4% | 22.6% | -7% (active) |  | 25.2% | 14.9% | 37.9% | 
17 | COc1cc2c(cc1-c1c(C)noc1C)ncc1nc(C3CCCCC3)n([C@H](C)COC(F)F)c12 | 15.1% | 19.3% | 41% | 45.4% | 45.7% | 35% | 22.8% | 49.9% | 69% | 44.3% | 13.6% | 33.2% | 33.1% | 29.2% | -13.1% (active) |  | 47.6% | 58.4% | 
18 | COc1cc2c(cc1O)CC[C@@H]1[C@@H]2CC[C@]2(C)[C@@H](NCCN(C)C)CC[C@@H]12 | -83.1% (active) | -91.9% (active) | -96.6% (active) | -79.6% (active) | -92.3% (active) | -91.2% (active) |  |  | -95.7% (active) | -82.8% (active) | -84.1% (active) | -95.8% (active) | -92.8% (active) | -95.9% (active) | -79.3% (active) | -71.8% (active) | -71.8% (active) |  | -84.2% (active)
